In PubChem BioAssay (NCATS):
Inconclusive results are not listed. Activity calls are given as the source filed them. Unless noted, calls follow the shape of the dose curve; as a rule, active = well fitted curve in the direction sought with a large enough effect; inconclusive = small, poorly fitted or top-dose-only effect, or another doubt; inactive = no such curve, though single readings can be large; an effect the other way counts as inactive or inconclusive.

Tests used:
[1] = Cellular Toxicity (caspase-3) BJ (AID 658);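 also: cells exposed to compound for 16 hours; 0% = DMSO basal and 100% = 10 µM staurosporine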
Summary of the method: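 qHTS, BJ fibroblasts, 1000 cells/well; 5 hr preincubation, 16 hr compound, 37 °C; Caspase-Glo 3/7 reagent, 1 hr RT; luminescence. DMSO = 0%, 10 uM staurosporine = 100%. Hill-equation AC50.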

[2] = Cell Viability - LYMP2-026 (AID 989); also: % is scaled to controls: 0 for no effect and ±100 for the full control effect; nearly all actives have a fitted effect of over 50% in size
Summary of the method: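 Cytotoxicity read as ATP-dependent luminescence (CellTiter-Glo, 30 min room temperature) after 24 h compound treatment at 37 C. LYMP2-026 lymphoblastoid line seeded at 2500 cells/well; AC50 derived by standard Hill equation.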

[3] = Cell Viability - LYMP1-002 - Assay at 24 hr (AID 993); also: % is scaled to controls: 0 for no effect and ±100 for the full control effect
Summary of the method: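 qHTS cytotoxicity at 24 h: CellTiter-Glo ATP luminescence in lymphoblastoid line LYMP1-002 incubated with compound at 37 °C. Concentration-response modeled with the Hill equation for AC50; tetraoctylammonium bromide served as positive control.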

[4] = qHTS assay for small molecule antagonists of peroxisome proliferator-activated receptor delta signaling (AID 588535; active = well fitted inhibition curve with a large enough effect in the signal ratio, with a control signal flat, not every such curve was filed as active; the % refers to the signal ratio;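 as to max response: cells co-treated with a PPAR-delta agonist as stimulator during compound exposure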); conditions: HEK293T PPARd-UAS-bla, beta-lactamase FRET ratio, 18 h; 460 nm channel
Summary of the method: (§1)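 Fluorescence from CCF4-loaded GeneBLAzer PPAR-delta-UAS-bla HEK293T cells (2 hrs RT loading) quantified reporter inhibition after an 18 hr, 37 C compound exposure across a titration.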

[5] = biological target: Peroxisome proliferator-activated receptor delta (Homo sapiens) (UniProt Q03181); assay: as above
Summary of the method: as §1

[6] = qHTS assay for small molecule agonists of the antioxidant response element (ARE) signaling pathway (AID 651741; active = well fitted activation curve with a large enough effect in the signal ratio; the % refers to the signal ratio; also: % of control where 0% means no effect)
Summary of the method: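 Stably integrated ARE-beta-lactamase reporter HepG2 cells; 16 h compound incubation, 37 C; LiveBLAzer FRET substrate 2 h at room temperature; fluorescence intensity.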

[7] = Cell Viability - LYMP2-023 (AID 975);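 also: cellular ATP measured by luciferase luminescence as viability proxy; cells exposed to compound for 24 hours at 37 °C; plate controls were DMSO only for no effect and 92 µM tetraoctylammonium bromide control for full effect; nearly all actives have a fitted effect of over 55% in size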
Summary of the method: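 Intracellular ATP, read by CellTiter-Glo luminescence, reports viability after 24 hr compound exposure at 37 C. 2500 lymphoblastoid cells/well (LYMP2-023) seeded 5 hr beforehand; Hill fits give AC50; positive control tetraoctylammonium bromide.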

[8] = biological target: Estrogen receptor (Homo sapiens) (UniProt P03372); assay: qHTS assay for small molecule antagonists of estrogen receptor alpha signaling (AID 588513; active = well fitted curve in the direction sought with a large enough effect in the signal ratio, with a control signal flat, not every such curve was filed as active; the % refers to the signal ratio; also: % is scaled to controls: 0 for no effect and ±100 for the full control effect)
Summary of the method: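 Fluorescence from CCF4 substrate after 2 h at room temperature gave reporter activity; cells had been exposed to compound and 0.5nM 17-beta-estradiol for 18 h at 37 C. Hill-equation fitting yielded IC50 and maximal response.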

[9] = biological target: Androgen receptor (Homo sapiens) (UniProt P10275); assay: qHTS assay for small molecule agonists of androgen receptor signaling (AID 588515; active = well fitted curve in the direction sought with a large enough effect in the signal ratio, with a control signal flat; the % refers to the signal ratio; also: % is scaled to controls: 0 for no effect and ±100 for the full control effect); conditions: AR-UAS-bla HEK293, beta-lactamase ratio, agonist 16 h; stronger effect = higher value
Summary of the method: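 Stimulation of an AR-responsive β-lactamase reporter in GripTite HEK293 cells was measured after 16 h compound exposure at 37 °C, via CCF4 fluorescence after 2 h RT. EC50 from Hill fits, normalized to R1881 at 30 nM.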

[10] = biological target: Androgen receptor (Homo sapiens) (UniProt P10275); assay: qHTS assay for small molecule antagonists of androgen receptor signaling (AID 588516; active = well fitted curve in the direction sought with a large enough effect in the signal ratio, with a control signal flat, not every such curve was filed as active; the % refers to the signal ratio; also: % is scaled to controls: 0 for no effect and ±100 for the full control effect)
Summary of the method: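 Cells were plated and incubated 5 h, compounds added in titration, then R1881 (10 nM final) as agonist. After 16 h at 37 C, CCF4 substrate was loaded for 2 h at room temperature and fluorescence measured.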

[11] = biological target: Bile acid receptor (Homo sapiens) (UniProt Q96RI1); assay: qHTS assay for small molecule antagonists of farnesoid X receptor signaling (AID 588526; calls by dose curve; also: % is scaled to controls: 0 for no effect and ±100 for the full control effect)
Summary of the method: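 Antagonist mode: titrated compounds tested against chenodeoxycholic acid stimulation (normalized to 50 uM CDCA and DMSO) in GeneBLAzer HEK293T cells for 16 h. Beta-lactamase read by CCF4 fluorescence; IC50 from Hill fits.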

[12] = biological target: Vitamin D3 receptor (Homo sapiens) (UniProt P11473); assay: qHTS assay for small molecule antagonists of vitamin D receptor signaling (AID 588541; calls by dose curve)
Summary of the method: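 VDR-UAS-bla HEK293T cells in 2% charcoal-stripped FBS were stimulated with 1-alpha,25-dihydroxyvitamin D3 (3 nM final) plus compound for 16 h at 37 C. The beta-lactamase CCF4 readout was normalized to 50 nM agonist and DMSO, and Hill fits gave IC50.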

[13] = biological target: Vitamin D3 receptor (Homo sapiens) (UniProt P11473); assay: qHTS assay for small molecule agonists of vitamin D receptor signaling (AID 588543; calls by dose curve;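 also: 0% = DMSO basal and 100% = reference agonist control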)
Summary of the method: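 Reporter cells (HEK293T, VDR-UAS-bla) were seeded in medium with 2% charcoal-stripped serum and incubated 5 h, then compounds in concentration series were added for 16 h at 37 °C. Stimulation was scaled between DMSO basal and 50 nM 1α,25-dihydroxyvitamin D3.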

[14] = biological target: Estrogen receptor (Homo sapiens) (UniProt P03372); assay: qHTS assay for small molecule agonists of estrogen receptor alpha signaling (AID 588514; calls by dose curve;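 also: 0% = vehicle only and 100% = reference agonist; nearly all actives have a fitted effect of over 70% in size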)
Summary of the method: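 EC50 and efficacy came from Hill fits of beta-lactamase reporter signal (CCF4 dye, 2 h at room temperature) scaled between DMSO and 20 nM 17-beta-estradiol. Agonist mode: HEK293 ER-alpha-UAS-bla cells in charcoal/dextran-stripped serum medium, 18 h compound exposure at 37 C.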

[15] = biological target: Glucocorticoid receptor (Homo sapiens) (UniProt P04150); assay: qHTS assay for small molecule agonists of glucocorticoid receptor signaling (AID 588532; active = well fitted curve in the direction sought with a large enough effect in the signal ratio, with a control signal flat; the % refers to the signal ratio;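 also: 100% = dexamethasone at 0.1 µM and 0% = DMSO only wells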); conditions: HeLa MMTV-bla, beta-lactamase ratio, agonist, 18 h; stronger effect = higher value; percent of dexamethasone control, DMSO zero
Summary of the method: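 HeLa GRE-bla reporter cells; 18 h compound exposure at 37 C; 2 h CCF4 loading at room temperature; fluorescence at 460 and 530 nm; EC50 by Hill equation.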

[16] = biological target: Peroxisome proliferator-activated receptor gamma (Homo sapiens) (UniProt P37231); assay: qHTS assay for small molecule antagonists of peroxisome proliferator-activated receptor gamma signaling (AID 588537; active = well fitted inhibition curve with a large enough effect in the signal ratio, with a control signal flat, not every such curve was filed as active; the % refers to the signal ratio;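 also: reporter cells co-stimulated with 50 nM rosiglitazone agonist during compound treatment; % of control where 0% means no effect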)
Summary of the method: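 Fluorescence at 460 and 530 nm (405 nm excitation) reported beta-lactamase cleavage of CCF4 after 2 h room-temperature loading. HEK293 reporter cells in 1% charcoal/dextran-treated FBS had received compound and rosiglitazone for 16 h.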

[17] = qHTS assay for small molecule agonists of retinoid X receptor alpha signaling (AID 588544); conditions: HEK293T RXRa-UAS-bla, beta-lactamase reporter, 18 h; 530 nm emission
[18] = biological target: Glutathione peroxidase 1 (Homo sapiens) (UniProt P07203); assay: Primary qHTS Assay for Inhibitors of Recombinant Selenoprotein Glutathione Peroxidase 1 (GPX1) (AID 1845191); also: nearly all actives have a fitted effect of over 65% in size
Summary of the method: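 GR-coupled readout: NADPH consumption tracked by fluorescence, ex 340/em 450 nm, at t=0 and after 15 min at RT. Final mix 10 nM GPX1, 1 mM GSH, 0.5 mM CHP, 0.5 mM NADPH, 100 nM GR, 0.01% BSA, following 30 min enzyme–compound preincubation.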

[19] = biological target: Phospholipid hydroperoxide glutathione peroxidase GPX4 (Homo sapiens) (UniProt P36969); assay: Primary qHTS Assay for Inhibitors of Recombinant Selenoprotein Glutathione Peroxidase 4 (GPX4) (AID 1845192); also: potency is read from the fitted curve at half-maximal effect; nearly all actives have a fitted effect of over 65% in size
Summary of the method: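 Steps: GPX4 plus compound, 30 min RT; add GR/GSH/NADPH master mix; start with cumene hydroperoxide; read 340/450 nm fluorescence at 0 and 15 min. Finals were 200 nM GPX4, 1 mM GSH, 0.5 mM CHP, 0.5 mM NADPH, 100 nM GR.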

[20] = AP1 Signaling Pathway (AID 357; active = well fitted curve in either direction with a large enough effect, not every such curve was filed as active); conditions: ME-180 (cervical carcinoma) AP-1-bla reporter, EGF-induced, beta-lactamase ratio, 5 h; at 7.69 µM (top of the series) unless noted
Summary of the method: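 A ratiometric CCF4 readout (405 nm excitation; 460 and 530 nm emission) quantified AP-1-driven beta-lactamase in ME-180 cells after 5 h with compound and EC50 EGF; AC50 values were derived for activators and inhibitors.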

[21] = biological target: Cytochrome P450 1A2 (Homo sapiens) (UniProt P05177); assay: p450-cyp1a2 (AID 410; calls by dose curve; also: potency is read from the fitted curve at half-maximal effect)
Summary of the method: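 Luminescent demethylation readout: Luciferin-ME (100uM, equal to Km) turned over by 20nM CYP1A2 for 60 min at room temperature after NADPH regeneration addition, following 10 min compound preincubation. Normalization used 57 uM furafylline as full inhibition.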

[22] = Stat Signaling Pathway (AID 446; active = well fitted curve in either direction with a large enough effect, not every such curve was filed as active)
Summary of the method: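 Emission at 460 and 530 nm (excitation 405 nm) reports SIE-controlled beta-lactamase in ME-180 cells. Cells received compound with 40 pM IL-6 for 5 hrs at 37 C; data scaled between 300 pM IL-6 and 125 nM JAK-inhibitor controls.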

[23] = biological target: Glucocorticoid receptor (Homo sapiens) (UniProt P04150); assay: GR-GFP Redistribution (AID 450;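 active = compounds whose dose series gives a full or clear partial fitted curve of increased nuclear translocation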; also: potency is read from the fitted curve at half-maximal effect); conditions: U2OS GR-GFP nuclear translocation, laser cytometry, 2 h
[24] = biological target: Glucocorticoid receptor (Homo sapiens) (UniProt P04150); assay: GR-EFC Redistribution (AID 451; calls by dose curve; also: potency is read from the fitted curve at half-maximal effect); conditions: CHO-K1 GR-EFC translocation, beta-gal luminescence, 2 h
Summary of the method: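 CHO-K1 cells expressing nuclear EA and GR-ED fragments of b-gal; compounds titrated up to 46 uM final, 2 h at 37 C. GR nuclear translocation read as complemented b-gal luminescence after 1 h RT detection.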

[25] = biological target: Mitogen-activated protein kinase 10 (Mus musculus) (UniProt Q61831); assay: JNK3 AlphaScreen Assay (AID 530; active = well fitted curve in either direction with a large enough effect, not every such curve was filed as active)
Summary of the method: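 Activity was read by AlphaScreen after JNK3-containing HepG2 lysate (cytokine pre-activated) phosphorylated biotinylated GST-cJun with 10 uM ATP at room temperature. Phospho-Ser73 cJun antibody with Protein-A acceptor beads provided detection.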

[26] = biological target: Cytochrome P450 3A4 (Homo sapiens) (UniProt P08684); assay: qHTS Assay for Activators of Cytochrome P450 3A4 (AID 885); also: nearly all actives have a fitted effect of over 65% in size
Summary of the method: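 Activators are scored by enhanced luminescence from CYP3A4 conversion of luciferin-PPXE (25uM, equal to KM) to luciferin, after 60 min at RT with an NADPH-regenerating system.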

[27] = biological target: Dual specificity protein kinase CLK4 (Homo sapiens) (UniProt Q9HAZ1); assay: qHTS Assay for Inhibitors of CDC-like Kinase 4 (ADP-FP Assay) (AID 1795); also: nearly all actives have a fitted effect of over 60% in size; also: potency is read from the fitted curve at half-maximal effect
Summary of the method: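 Clk4 6.25 nM; RS peptide 100 uM; ATP 1 uM; 25 mM Tris pH 7.5, 10 mM MgCl2; 1 h reaction. ADP detected via antibody/orange tracer FP displacement; TG003 positive control.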

[28] = biological target: Ubiquitin carboxyl-terminal hydrolase 1 (Homo sapiens) (UniProt O94782); assay: Inhibitors of USP1/UAF1: Pilot qHTS (AID 504865);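 also: rhodamine fluorescence freed from ubiquitin-rhodamine substrate followed over time; top concentration of the series differs between compounds; % is scaled to controls: 0 for no effect and ±100 for the full control effect; nearly all actives have a fitted effect of over 35% in size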
Summary of the method: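 In 50mM HEPES pH 7.8 containing 0.5mM EDTA, 1mM TCEP, 0.1 mg/ml BSA and 0.01% Tween-20, 1nM USP1/UAF1 is exposed to compound for 15 min, then Ub-Rho (150nM final) is added and fluorescence is read over time.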

[29] = NFAT Signaling Pathway (AID 444; active = well fitted curve in either direction with a large enough effect, not every such curve was filed as active); conditions: Jurkat NFAT-bla M1, carbachol, beta-lactamase ratio, 5 h; at 7.69 µM (top of the series) unless noted
Summary of the method: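 Jurkat cells with NFAT-driven β-lactamase reporter and co-expressed M1 receptor, stimulated with carbachol (final 1 uM, ~EC50), compound titration, 5 h at 37 °C. CCF4 loaded 1 h at RT; 460/530 nm ratio gave %activity and AC50.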

Chain of Glutathione peroxidase 1 (Homo sapiens) (P07203 whole entry, looked up): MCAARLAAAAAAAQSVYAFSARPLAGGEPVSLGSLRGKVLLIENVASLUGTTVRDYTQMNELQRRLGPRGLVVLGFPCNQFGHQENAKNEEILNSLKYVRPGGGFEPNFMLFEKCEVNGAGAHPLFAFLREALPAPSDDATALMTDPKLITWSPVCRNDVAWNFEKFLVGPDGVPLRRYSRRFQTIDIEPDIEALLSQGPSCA
Chain of Glucocorticoid receptor (Homo sapiens) (P04150 whole entry, looked up, the tested form may be a part): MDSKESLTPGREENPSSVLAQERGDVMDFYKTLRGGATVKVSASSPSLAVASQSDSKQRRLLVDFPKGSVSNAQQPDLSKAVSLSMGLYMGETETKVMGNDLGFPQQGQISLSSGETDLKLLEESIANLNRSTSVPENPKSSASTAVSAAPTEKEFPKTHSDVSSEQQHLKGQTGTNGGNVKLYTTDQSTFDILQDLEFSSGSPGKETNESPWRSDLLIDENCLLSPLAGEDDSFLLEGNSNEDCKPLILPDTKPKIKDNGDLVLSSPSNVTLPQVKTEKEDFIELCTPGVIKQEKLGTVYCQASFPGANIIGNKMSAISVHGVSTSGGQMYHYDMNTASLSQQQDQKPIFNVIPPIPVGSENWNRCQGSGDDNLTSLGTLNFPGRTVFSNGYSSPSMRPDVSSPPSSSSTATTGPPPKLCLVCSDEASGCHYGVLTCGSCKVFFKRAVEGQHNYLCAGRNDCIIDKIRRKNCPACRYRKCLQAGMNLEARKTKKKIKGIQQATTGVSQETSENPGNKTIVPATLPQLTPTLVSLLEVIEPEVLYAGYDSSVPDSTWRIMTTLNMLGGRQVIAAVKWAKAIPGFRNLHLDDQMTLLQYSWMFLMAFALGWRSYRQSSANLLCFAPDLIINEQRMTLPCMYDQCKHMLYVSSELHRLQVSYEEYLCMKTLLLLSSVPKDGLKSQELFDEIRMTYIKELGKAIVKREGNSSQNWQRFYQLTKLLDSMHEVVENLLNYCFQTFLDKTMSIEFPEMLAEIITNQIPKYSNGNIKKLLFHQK
Chain of Estrogen receptor (Homo sapiens) (P03372 whole entry, looked up): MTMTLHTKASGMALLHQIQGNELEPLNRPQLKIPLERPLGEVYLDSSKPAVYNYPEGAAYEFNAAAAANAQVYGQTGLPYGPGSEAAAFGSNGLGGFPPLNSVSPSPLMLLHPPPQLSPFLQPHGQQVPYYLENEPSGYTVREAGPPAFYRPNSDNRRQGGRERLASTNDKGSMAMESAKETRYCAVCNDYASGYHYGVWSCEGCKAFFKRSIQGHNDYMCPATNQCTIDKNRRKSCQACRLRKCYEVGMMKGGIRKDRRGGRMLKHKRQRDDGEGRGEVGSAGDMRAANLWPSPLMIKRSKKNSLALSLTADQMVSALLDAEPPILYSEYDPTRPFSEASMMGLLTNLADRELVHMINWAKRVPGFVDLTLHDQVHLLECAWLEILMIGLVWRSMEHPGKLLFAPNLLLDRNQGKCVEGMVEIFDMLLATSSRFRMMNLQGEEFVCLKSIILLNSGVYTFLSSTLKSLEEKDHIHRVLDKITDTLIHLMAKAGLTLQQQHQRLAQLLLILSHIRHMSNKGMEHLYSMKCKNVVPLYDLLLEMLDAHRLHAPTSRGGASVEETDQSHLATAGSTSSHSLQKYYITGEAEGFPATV
Chain of Phospholipid hydroperoxide glutathione peroxidase GPX4 (Homo sapiens) (P36969 whole entry, looked up): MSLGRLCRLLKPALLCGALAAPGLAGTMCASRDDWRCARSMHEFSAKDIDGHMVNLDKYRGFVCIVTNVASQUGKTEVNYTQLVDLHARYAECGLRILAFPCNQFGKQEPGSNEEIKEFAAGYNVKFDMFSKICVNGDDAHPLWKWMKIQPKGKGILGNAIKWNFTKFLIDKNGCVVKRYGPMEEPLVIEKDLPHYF
Chain of Vitamin D3 receptor (Homo sapiens) (P11473 whole entry, looked up): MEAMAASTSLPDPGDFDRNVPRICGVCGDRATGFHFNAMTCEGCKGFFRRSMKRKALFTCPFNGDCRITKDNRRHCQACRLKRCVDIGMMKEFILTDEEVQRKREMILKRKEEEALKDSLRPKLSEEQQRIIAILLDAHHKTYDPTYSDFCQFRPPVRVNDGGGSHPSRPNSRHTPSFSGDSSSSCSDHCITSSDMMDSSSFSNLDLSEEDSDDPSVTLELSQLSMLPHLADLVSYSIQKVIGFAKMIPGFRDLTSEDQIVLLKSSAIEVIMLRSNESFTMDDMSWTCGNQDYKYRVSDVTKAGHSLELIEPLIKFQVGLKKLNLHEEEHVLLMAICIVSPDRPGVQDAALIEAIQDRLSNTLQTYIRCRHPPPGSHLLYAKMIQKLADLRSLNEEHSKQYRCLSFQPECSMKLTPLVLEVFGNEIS
Chain of Ubiquitin carboxyl-terminal hydrolase 1 (Homo sapiens) (O94782 whole entry, looked up): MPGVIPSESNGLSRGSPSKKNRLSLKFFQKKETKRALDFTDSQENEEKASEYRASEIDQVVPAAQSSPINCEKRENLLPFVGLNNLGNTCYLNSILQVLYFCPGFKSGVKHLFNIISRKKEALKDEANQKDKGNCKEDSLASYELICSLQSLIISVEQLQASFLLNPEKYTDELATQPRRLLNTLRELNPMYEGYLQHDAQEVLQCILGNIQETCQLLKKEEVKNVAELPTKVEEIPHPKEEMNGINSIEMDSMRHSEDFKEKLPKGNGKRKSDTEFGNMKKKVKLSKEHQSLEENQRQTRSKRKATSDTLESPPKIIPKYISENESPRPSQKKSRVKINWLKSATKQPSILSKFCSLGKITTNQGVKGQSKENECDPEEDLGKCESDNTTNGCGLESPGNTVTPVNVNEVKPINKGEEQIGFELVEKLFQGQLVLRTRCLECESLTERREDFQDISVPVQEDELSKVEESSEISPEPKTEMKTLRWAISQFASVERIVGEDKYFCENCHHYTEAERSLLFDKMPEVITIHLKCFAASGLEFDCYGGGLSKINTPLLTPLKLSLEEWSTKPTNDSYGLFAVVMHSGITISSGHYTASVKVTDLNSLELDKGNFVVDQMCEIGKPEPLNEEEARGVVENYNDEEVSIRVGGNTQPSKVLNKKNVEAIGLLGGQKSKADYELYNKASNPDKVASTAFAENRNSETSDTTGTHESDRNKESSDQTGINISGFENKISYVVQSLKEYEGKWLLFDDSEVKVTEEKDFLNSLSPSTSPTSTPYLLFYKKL
Chain of Dual specificity protein kinase CLK4 (Homo sapiens) (Q9HAZ1 whole entry, looked up): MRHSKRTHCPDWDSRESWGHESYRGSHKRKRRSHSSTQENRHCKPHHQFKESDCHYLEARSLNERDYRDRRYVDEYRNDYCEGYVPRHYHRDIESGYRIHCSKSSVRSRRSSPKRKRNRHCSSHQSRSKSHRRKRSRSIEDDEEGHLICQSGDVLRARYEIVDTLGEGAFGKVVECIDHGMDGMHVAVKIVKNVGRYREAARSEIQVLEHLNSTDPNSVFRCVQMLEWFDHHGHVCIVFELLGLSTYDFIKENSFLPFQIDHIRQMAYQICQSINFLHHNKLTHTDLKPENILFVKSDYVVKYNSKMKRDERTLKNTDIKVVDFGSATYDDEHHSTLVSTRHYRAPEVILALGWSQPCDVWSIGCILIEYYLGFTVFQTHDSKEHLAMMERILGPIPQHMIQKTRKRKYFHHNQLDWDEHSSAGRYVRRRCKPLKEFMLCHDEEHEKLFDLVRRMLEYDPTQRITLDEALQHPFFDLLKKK
Chain of Androgen receptor (Homo sapiens) (P10275 whole entry, looked up): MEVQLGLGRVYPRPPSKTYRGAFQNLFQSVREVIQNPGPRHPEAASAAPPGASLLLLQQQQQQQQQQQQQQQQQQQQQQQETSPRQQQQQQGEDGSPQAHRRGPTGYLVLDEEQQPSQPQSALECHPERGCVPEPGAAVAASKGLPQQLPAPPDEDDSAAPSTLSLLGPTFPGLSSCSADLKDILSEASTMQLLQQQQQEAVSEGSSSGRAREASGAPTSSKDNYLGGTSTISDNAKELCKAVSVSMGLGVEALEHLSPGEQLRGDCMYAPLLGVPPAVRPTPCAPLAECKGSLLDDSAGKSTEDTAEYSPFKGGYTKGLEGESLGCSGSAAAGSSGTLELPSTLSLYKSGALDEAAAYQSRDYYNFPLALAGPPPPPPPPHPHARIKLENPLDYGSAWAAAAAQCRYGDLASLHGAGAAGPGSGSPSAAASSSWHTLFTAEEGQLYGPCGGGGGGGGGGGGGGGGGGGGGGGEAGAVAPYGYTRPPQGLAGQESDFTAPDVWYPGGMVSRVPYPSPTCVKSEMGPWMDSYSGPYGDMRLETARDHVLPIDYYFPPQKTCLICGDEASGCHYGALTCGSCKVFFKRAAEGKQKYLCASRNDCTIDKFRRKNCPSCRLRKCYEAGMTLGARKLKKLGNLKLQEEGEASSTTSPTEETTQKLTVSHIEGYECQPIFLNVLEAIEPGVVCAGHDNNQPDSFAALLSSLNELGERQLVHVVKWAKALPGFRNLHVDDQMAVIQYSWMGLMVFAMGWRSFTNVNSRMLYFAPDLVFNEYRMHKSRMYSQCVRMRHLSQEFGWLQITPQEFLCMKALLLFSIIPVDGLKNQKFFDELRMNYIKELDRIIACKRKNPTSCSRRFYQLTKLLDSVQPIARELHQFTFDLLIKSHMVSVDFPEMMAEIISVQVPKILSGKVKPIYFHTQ
Chain of Peroxisome proliferator-activated receptor delta (Homo sapiens) (Q03181 whole entry, looked up): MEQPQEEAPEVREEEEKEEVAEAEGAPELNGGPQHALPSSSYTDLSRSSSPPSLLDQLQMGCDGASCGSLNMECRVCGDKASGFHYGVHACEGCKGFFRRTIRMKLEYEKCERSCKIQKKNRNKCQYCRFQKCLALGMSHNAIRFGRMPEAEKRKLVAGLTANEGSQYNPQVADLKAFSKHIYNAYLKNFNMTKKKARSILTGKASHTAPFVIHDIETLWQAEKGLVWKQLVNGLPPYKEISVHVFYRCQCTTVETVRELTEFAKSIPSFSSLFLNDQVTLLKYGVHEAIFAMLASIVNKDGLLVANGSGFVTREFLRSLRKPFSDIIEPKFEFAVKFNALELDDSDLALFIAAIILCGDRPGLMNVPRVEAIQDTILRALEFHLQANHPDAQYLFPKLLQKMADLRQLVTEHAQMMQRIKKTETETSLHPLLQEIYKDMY

CCCCCCCCCCCC(=O)O
12.5%: max response [4]
inactive: outcome [1] | Potency [2] | Potency [3] | Potency [5] | Potency [6]

CC1=C2[C@H](/C=C(\C)C(=O)O)CC[C@@H](C)[C@H]2CC1
inactive: Potency [7] | Potency [2] | Potency [8] | activation [9] -0.457% | outcome [10] | outcome [11] | outcome [12] | outcome [13]

C=C(C)C1CC=C(C)C(O)C1 (configuration not stated)
-1.36%: max response [17]
inactive: Potency [8] | Potency [14] | activation [15] 0.682% | outcome [16]

CCCCC/C=C/C/C=C/CCCCCCCC(=O)O
active: Potency [19] 4.47 µM
inactive: Potency [18]

CCCCCCCC/C=C/CCCCCCCC(=O)O
active: Potency [19] 11.2 µM
inactive: Potency [18]

CCc1ccc(Nc2c(F)c(F)cc(F)c2F)c(CC(=O)O)c1
inactive: Potency [18]

Cc1ccc(Nc2ncc(C(=O)N3CCN(c4ccc(F)cc4)CC3)c3ccccc23)cc1Cl
inactive: Potency [18]

COc1ccccc1-c1nc(Nc2ccncc2)c2ccccc2n1
inactive: activity change, negative = inhibition [20] -6.27% | outcome [22] | Potency [23] > 46 µM | Potency [24] > 46 µM | Potency [25] | outcome [26] | Potency [28]
active: Potency [21] 0.316 µM | Potency [27] 14.1 µM

Cc1ccccc1-c1ccc2ncnc(NCCN3CCOCC3)c2c1
inactive: activity change, negative = inhibition [20] 13.8% | activity change, negative = inhibition [29] -0.729% | outcome [22] | Potency [23] > 46 µM | Potency [24] > 46 µM | Potency [25] | Potency [27] | Potency [28]
